CRFBP-R2 agonist – agonists of human CRF-binding protein/CRF-R2 receptor complex | actives 0.46% (n = 350,000) | activation, % at 13.2 µM | AID 588473 | HEK293 CRF-R2/CRF-BP, calcium dye fluorescence (FLIPR); percent of saturating CRF peptide response;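 active = activation of at least 50%, plus an integration ratio under a set limit after plate pattern correction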;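 note: plate controls were neutral control wells without compound for no effect and CRF at EC100 for full effect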
ANO1 block – blocks the mouse calcium-activated chloride channel TMEM16A; normalized B-score (activity score, 25-100; higher = stronger inhibition) at 10 µM; actives 1.2% (n = 310,000); Q8BHY3; AID 588511; HEK293 TMEM16A/YFP iodide influx fluorescence, ionomycin;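 active = ratio plate-corrected score three or more library SD toward inhibition, starting fluorescence score within five deviations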;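 note: score derived from kinetic fluorescence span divided by baseline fluorescence per well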
NR3A LBD binder – NR3A (human) ligand-binding domain modulation. NR3A LBD differential scanning fluorimetry, Tm shift; 0% = protein alone, 100% = glycine-bound protein. Tm shift relative to glycine control, % at 25 µM. actives 2.5% (n = 340,000). AID 1259313;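 active = melting temperature shift of at least 10% of the positive control shift, at one fixed dose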
CRFBP-R2 block – blocks CRF-induced signaling of the CRF-BP/CRF-R2 complex | HEK293 CRF-R2/CRF-BP, CRF-induced calcium fluorescence | inhibition, % at 11.8 µM | actives 0.59% (n = 350,000);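 active = inhibition of the ligand-induced calcium signal above about 50% at the single tested concentration, limit read from the data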
TMEM16A act – activates or potentiates the mouse TMEM16A chloride channel. HEK293 TMEM16A/YFP-H148Q/I152L, iodide quench fluorescence; hits give low values. B-score at 10 µM. actives 0.3% (n = 340,000). Q8BHY3;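 active = fluorescence-ratio B-score plate-corrected deviation score at least 3 library SD below zero, with starting fluorescence score within 5 deviations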;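 note: channel opened by trigger with iodide after compound preincubation; score built on the fluorescence ratio of max minus min over baseline; more negative score means more quench and so TMEM16A activation or potentiation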
MPTP inh – permeability transition pore inhibition; actives 1.4% (n = 360,000); inhibition, % at 10 µM; isolated mouse mitochondria, Ca2+ swelling absorbance, 30 min;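 active = inhibition of 50% or more, scaled per plate between neutral and stimulator controls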;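 note: 0% = DMSO wells given calcium and 100% = 1 mM EGTA wells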
An asterisk follows results filed as active; i = inactive; · = no result shown. In the library only some 5.1% were active in any assay of this set; here they are far more common.

SMILES	CRFBP-R2 agonist	ANO1 block	NR3A LBD binder	CRFBP-R2 block	TMEM16A act	MPTP inh
O=C1[C@H]2CCCC[C@H]2C(=O)N1CCCCN1CCN(c2nsc3ccccc23)CC1	0	i	-3	8	i	-1
CC1CCCN(C(=O)CSCC(=O)Nc2nc(-c3cccs3)cs2)C1 (configuration not stated)	-7	i	-1	-1	i	14
CCCN=C1N(CC)C[C@@H]2[C@@H]3C(=O)N(C)C(=O)[C@@H]3[C@](CC)(C(=O)OC)N12	1	·	2	-7	·	-2
CC1CCC(CN2C(Nc3ccccc3)=NC[C@@H]2C)CC1 (some centres not stated)	0	i	-1	-8	i	-3
CN1CCC(NC(=O)c2cc(-c3cccc(Br)c3)nc3ccccc23)CC1	-1	i	1	-10	i	-2
Oc1ccc(-c2nc3ccccc3s2)c(O)c1	0	i	39*	-5	i	11
Cc1cccc(C)c1OCc1cc(C(=O)NCC2CCCCC2)no1	1	i	2	-15	i	0
Cc1cccc(NC(=O)c2ccccn2)c1C	2	i	-1	-12	i	0
Cc1ccccc1CN(C)C(=O)COC(=O)c1ccc2[nH]c(C)c(C)c2c1	1	·	-4	64*	i	1
CCN1C(=O)CC2CCCC1C2 (configuration not stated)	1	·	11*	75*	i	1
CCN1CCN(CCC(=O)Nc2ccc(Br)cc2)CC1	1	i	10*	-4	i	-2
COc1ccc(/C=c2\s/c(=C/C(=O)c3ccc(C)cc3)[nH]c2=O)c(OC)c1	123*	i	6	-192	i	3
O=C(N/N=C/c1ccc(Cl)cc1)Nc1ccccc1	2	i	13*	-42	i	15
COc1ccc(Cl)c(-c2cc(C(=O)Nc3ccccc3)[nH]n2)c1	·	·	·	·	·	8
Cc1cc(Cl)n2ncc(-c3ccccc3)c2n1	4	i	0	34	i	3
O=C(Cn1c(O)c(/C=C2\C=Nc3ccccc32)sc1=O)Nc1ccc2c(c1)OCO2	1	i	11*	6	i	4
COc1ccc2c(c1OC)C(=O)OC2	-1	i	-2	0	i	-2
COc1ccc(-c2nc(SCC(=O)Nc3nccs3)c(-c3ccc(Cl)cc3)[nH]2)cc1	-8	i	15*	37	i	1
COc1ccc(OC)c(CN2CCN(C(=O)c3cccc(S(=O)(=O)Nc4ccc(F)cc4)c3)CC2)c1	-3	·	0	2	i	1
CCOC(=O)N1CCC(NC(=O)CCC(=O)N2CCOc3ccccc32)CC1	-2	i	-2	5	i	0
O=C(COC(=O)c1cc(NS(=O)(=O)c2cccs2)ccc1O)Nc1cc(Cl)ccc1Cl	7	i	30*	30	i	7
CC(=O)C1=C(C)NC(=S)NC1c1cc([N+](=O)[O-])ccc1O (configuration not stated)	-3	i	0	100*	i	1
CC(=O)C1=C(O)C(=O)N(Cc2ccccc2)C1c1ccc(F)cc1 (configuration not stated)	0	i	-1	56*	·	2
Cc1ccc(S(=O)(=O)NC(=O)C2(C)CCN2C(=O)Cc2cc(F)ccc2F)nc1 (configuration not stated)	·	·	·	·	·	0
Oc1ccc(-c2csc(Nc3ccccn3)n2)cc1	-1	i	31*	-2	i	0
SMILES	CRFBP-R2 agonist	ANO1 block	NR3A LBD binder	CRFBP-R2 block	TMEM16A act	MPTP inh
O=C(Nc1ccc(S(=O)(=O)Nc2ccnn2-c2ccccc2)cc1)C(F)(F)F	2	i	-5	2	i	-1
CCN(Cc1ccccc1)C(=O)c1cc(S(=O)(=O)N2CCOCC2)cn1C	-6	i	-3	-5	i	0
NS(=O)(=O)c1ccc(Oc2ccc(S(N)(=O)=O)cc2)cc1	-3	i	1	10	-4.9*	-3
O=C(NC(NC(=S)Nc1ccccc1O)C(Cl)(Cl)Cl)c1ccco1 (configuration not stated)	4	i	0	-5	i	4
O=C(Cn1cc(C(=O)C(=O)N2CCOCC2)c2ccccc21)Nc1cccc(C(F)(F)F)c1	1	·	·	-20	·	2
COC(=O)c1c(NC(=O)c2ccco2)sc2c1CC(C)(C)NC2(C)C	0	i	-1	5	i	-1

From PubChem BioAssay
